Where “and” joins values, the source holds several entries; their conditions need not be identical. Equal entries are not always repeated. The campaign covered roughly 5,500 compounds. About 2,000 (36%) were called active. Roughly 18% stayed inconclusive and do not appear here. Rule as the data show it: active = normalized growth mostly below about 0.91 (no sharp cut-off); inconclusive = no clear call, values can overlap the other calls; inactive = mostly above about 0.92. The list shows a part of the results.
Test: chemical genetic growth profiling, strain panel (AID 1159580);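 also: tested at 20 µM; growth read once vehicle control cultures reached saturation at 30 °C; 1 = growth at the plate median or of vehicle wells; lower values mean less growth of the strain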
Conditions: S. cerevisiae deletion strains, growth OD

Measured: normalized growth

OCC(O)CN1CCN(c2ccccc2)CC1 (stereo unspecified)
inactive: locus YAL013W, strain DEP1, stronger effect = lower value 0.995 | locus YAL021C, strain ccr4, stronger effect = lower value 0.923 | locus YAL026C, strain drs2, stronger effect = lower value 0.982 | locus YAL030W, strain snc1, stronger effect = lower value 0.996 | locus YBL061C, strain skt5, stronger effect = lower value 0.989 | locus YBR009C, strain hhf1, stronger effect = lower value 1 | locus YBR021W, strain FUR4, stronger effect = lower value 0.972 | locus YBR023C, strain chs3, stronger effect = lower value 0.997 | locus YBR171W, strain sec66, stronger effect = lower value 0.968 | locus YBR229C, strain ROT2, stronger effect = lower value 0.984 | locus YBR231C, strain swc5, stronger effect = lower value 0.999 | locus YBR279W, strain paf1, stronger effect = lower value 0.974 | locus YCL011C, strain gbp2, stronger effect = lower value 0.977 | locus YCL016C, strain dcc1, stronger effect = lower value 0.988 | locus YCL029C, strain bik1, stronger effect = lower value 0.978 | locus YCL061C, strain MRC1, stronger effect = lower value 0.973 | locus YCL069W, strain vba3, stronger effect = lower value 0.989 | locus YCR088W, strain abp1, stronger effect = lower value 0.98 | locus YDL005C, strain med2, stronger effect = lower value 0.963 | locus YDL035C, strain GPR1, stronger effect = lower value 1.02 | locus YDL040C, strain nat1, stronger effect = lower value 0.979 | locus YDL074C, strain BRE1, stronger effect = lower value 0.984 | locus YDL101C, strain DUN1, stronger effect = lower value 0.984 | locus YDL134C, strain PPH21, stronger effect = lower value 0.991 | locus YDL185W, strain tfp1, stronger effect = lower value 0.99 | locus YDL192W, strain arf1, stronger effect = lower value 0.995 | locus YDR001C, strain nth1, stronger effect = lower value 0.98 | locus YDR069C, strain doa4, stronger effect = lower value 0.982 | locus YDR101C, strain arx1, stronger effect = lower value 0.965 | locus YDR137W, strain rgp1, stronger effect = lower value 0.95 | locus YDR150W, strain NUM1, stronger effect = lower value 1 | locus YDR159W, strain sac3, stronger effect = lower value 1.01 | locus YDR162C, strain NBP2, stronger effect = lower value 1.01 | locus YDR195W, strain ref2 0.967 | locus YDR297W, strain sur2, stronger effect = lower value 0.982 | locus YDR318W, strain mcm21, stronger effect = lower value 0.989 | locus YDR334W, strain swr1, stronger effect = lower value 0.945 | locus YDR335W, strain msn5, stronger effect = lower value 0.978 | locus YDR388W, stronger effect = lower value 0.991 | locus YDR392W, strain spt3, stronger effect = lower value 0.931 | locus YDR502C, strain sam2, stronger effect = lower value 0.995 | locus YEL003W, strain gim4, stronger effect = lower value 0.938 | locus YEL037C, strain rad23, stronger effect = lower value 0.986 | locus YEL061C, strain CIN8 (second series), stronger effect = lower value 0.985 | locus YEL061C, strain CIN8, stronger effect = lower value 1 | locus YER015W, strain faa2, stronger effect = lower value 1 | locus YER016W, strain bim1, stronger effect = lower value 0.991 | locus YER110C, stronger effect = lower value 0.988 | locus YER111C, strain swi4, stronger effect = lower value 0.983 | locus YER155C, strain BEM2 (second series), stronger effect = lower value 1 | locus YER155C, strain BEM2, stronger effect = lower value 0.977 | locus YER167W, strain BCK2, stronger effect = lower value 1.01 | locus YGL078C, strain dbp3, stronger effect = lower value 0.991 | locus YGL086W, strain mad1, stronger effect = lower value 0.998 | locus YGL167C, strain pmr1, stronger effect = lower value 0.998 | locus YGL173C, strain kem1, stronger effect = lower value 0.978 | locus YGL227W, strain vid30, stronger effect = lower value 0.985 | locus YGL240W, strain doc1, stronger effect = lower value 1.01 | locus YGL248W, strain PDE1, stronger effect = lower value 0.975 | locus YGL253W, strain hxk2, stronger effect = lower value 0.993 | locus YGR078C, strain PAC10, stronger effect = lower value 0.99 | locus YGR135W, strain pre9, stronger effect = lower value 0.98 | locus YGR229C, strain SMI1, stronger effect = lower value 1.01 | locus YGR252W, strain gcn5, stronger effect = lower value 1.08 | locus YHR013C, strain ard1, stronger effect = lower value 0.953 | locus YHR027C, strain rpn1, stronger effect = lower value 0.984 | locus YHR030C, strain SLT2, stronger effect = lower value 0.991 and 0.969 | locus YHR079C, strain IRE1 (second series), stronger effect = lower value 0.991 | locus YHR079C, strain IRE1, stronger effect = lower value 0.965 | locus YHR094C, strain hxt1, stronger effect = lower value 0.992 | locus YHR129C, strain ARP1, stronger effect = lower value 0.985 | locus YHR142W, strain chs7, stronger effect = lower value 0.932 | locus YHR200W, strain rpn10, stronger effect = lower value 0.993 | locus YIL066C, strain RNR3, stronger effect = lower value 1 | locus YIL073C, strain SPO22, stronger effect = lower value 1.03 | locus YIL125W, strain kgd1, stronger effect = lower value 1 | locus YIR030C, strain dcg1, stronger effect = lower value 0.988 | locus YJL092W, strain hpr5, stronger effect = lower value 0.965 | locus YJL095W, strain BCK1 (second series), stronger effect = lower value 0.989 | locus YJL095W, strain BCK1, stronger effect = lower value 0.981 and 0.975 | locus YJL115W, strain asf1, stronger effect = lower value 0.965 | locus YJL129C, strain trk1, stronger effect = lower value 0.957 | locus YJL134W, strain LCB3, stronger effect = lower value 0.988 | locus YJL154C, strain vps35, stronger effect = lower value 0.983 | locus YJL164C, strain tpk1, stronger effect = lower value 0.966 | locus YJL166W, strain qcr8, stronger effect = lower value 1 | locus YJL168C, strain set2, stronger effect = lower value 0.983 | locus YJL187C, strain SWE1 (second series), stronger effect = lower value 0.988 | locus YJL187C, strain SWE1, stronger effect = lower value 0.981 | locus YJR043C, strain POL32, stronger effect = lower value 0.977 | locus YJR066W, strain TOR1, stronger effect = lower value 0.908

Source: PubChem BioAssay AID1159580 (chemical genetic matrix, 2015)
